Measurements from PubChem BioAssay (NCI).
This is part of a sample that, as a whole, favours compounds with a hit. Of some 83,000 tested, about 20% had one in any assay.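 Growth was measured after 48 h exposure to one concentration of compound in 96-well plates. Values under 10 count as active.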 Values without a mark were called inactive. Calls of active or inactive are those of the source.

System: HL-60(TB) leukemia
Assay: NCI-60 one-dose screen, 48 h (100 = growth as untreated, 0 = no growth, -100 = all killed)
Details: 10 µM unless noted

SMILES	growth
CC[C@H](CO)Nc1ccc2ncc(C#Cc3cncc(C(=O)Nc4ccc(CN5CCN(C)CC5)c(C(F)(F)F)c4)c3)n2n1	-46.3% (active)
O=C(/C=C/c1ccc(F)cc1)Nc1cccc2cccnc12	93.7%
CS(=O)(=O)c1ccc(-c2nn(-c3ccccc3)cc2/C=N/NC(=O)c2nc(N)n[nH]2)cc1	76.8%
COc1ccccc1/C=C/C=N/NC1=NC2C(S1)N(C)C(=O)N2C (stereo not given)	-22.1% (active)
C#CCOc1ccc(C(Nc2ccc(Cl)cc2)c2nnnn2C2CCCCC2)cc1 (stereo not given)	83.8%
Cc1ccc(NC(=S)NNC(=S)Nc2ccc(C)cc2)cc1	97.1%
C[C@@H](Nc1c(C#N)cnc2ccc(-c3cnc(N)nc3)cc12)c1ccccc1	8.49% (active)
O=C(CCN1C(=O)/C(=C/c2ccccc2F)SC1=S)N1CCOCC1	82.7%
C=C(C=O)[C@@H]1CC[C@]2(C)[C@H](C(=O)C=C3[C@H]4C[C@](C)(C(=O)OC)CC[C@]4(C)CC[C@]32C)[C@@]1(C)CCC#N	-27.3% (active)
Cc1ccc2c(n1)C(=O)C(Cl)=C(Nc1cc(C(F)(F)F)cc(C(F)(F)F)c1)C2=O	40.7%
COc1cc(O)c2c(c1)[C@H]1O[C@@H]1C[C@H](O)[C@H](O)C(=O)/C=C\C[C@H](C)OC2=O	0.185% (active)
C=C1C(=O)O[C@@H]2C[C@@H](C)[C@H](OC)CC(=O)[C@](C)(OC(C)=O)C[C@H](OC(=O)/C(C)=C\C)[C@@H]12	69.3%
CN1CCN(Cc2ccc(NC(=O)c3cncc(C#Cc4cnc5ccc(N6CCN(C)CC6)nn45)c3)cc2C(F)(F)F)CC1	-31.5% (active)
C=C(C)[C@@H]1CC[C@]2(COC)CC[C@]3(C)[C@H](CC[C@@H]4[C@@]5(C)CCCNC(C)(C)[C@@H]5CC[C@]43C)[C@@H]12	-69.2% (active)
CN(C)CCCOc1ccc2c(c1)CN(C(=O)c1cc(C(=O)N3Cc4cccc(F)c4C3)ccc1O)C2	107%
N#Cc1c(-c2cccs2)cc(-c2cnccn2)nc1SCC(=O)NNC(=S)Nc1ccc(F)cc1	122%
CCCCNNC(=O)c1ccc(-c2cccc(F)c2F)cc1	28.4%
COc1ccc(-c2nnc(SCc3ccc(O)c4ncccc34)o2)cc1	18.3%
O=C(CSc1nnc(-c2cccs2)n1-c1ccccc1)Nc1ccccc1	76%
NC1CC2(CCN(c3cnc(C(=O)Nc4cc(F)cc5cccnc45)cn3)CC2)C1	50.6%

SMILES	growth
COc1cc(Cn2cc3c(c2)-c2onc(CN4CCCC4)c2CC3)cc(OC)c1OC	99%
C#C[C@]1(O)CC[C@H]2[C@@H]3CC=C4c5sc(N(C)c6ccccc6)nc5CC[C@]4(C)[C@H]3CC[C@@]21C	61.8%
CC1(C)CC[C@]2(C(=O)N3CCOCC3)CC[C@]3(C)C(=CC[C@@H]4[C@@]5(C)C/C(=C/c6ccco6)C(=O)C(C)(C)[C@@H]5CC[C@]43C)[C@@H]2C1	57.2%
Clc1ccc2c(NCCCN3CCOCC3)c3oc4ccc(Cl)cc4c3nc2c1	67.7%
Cn1cc(-c2cc3ncnc(Nc4ccc(NC(=O)Nc5cc(C(C)(C)C)on5)cc4)c3s2)cn1	13.6%
COc1ccc(/C=C/C(=O)c2nnn(-c3ccc(Br)cc3)c2C)cc1OC	47.1%
COc1cc2nc(-c3ccc(C(F)(F)F)cc3)cc(OCCCNCC3CCCO3)c2cc1OC (stereo not given)	11.9%
N/C(=N\C(N)=N\c1nc2ccccc2s1)c1ccc2ccccc2c1	99.8%
O=C(NNc1nc2cc(F)cc(F)c2n2cccc12)c1cccnn1	3.63% (active)
O=C(NNc1nc2cc(F)ccc2n2c(CN3CCC(O)C3)ccc12)c1cnccn1 (stereo not given)	-14.8% (active)
CS(=O)(=O)c1ccc(/C(=N/N=C(N)N)c2ccc(F)cc2)cc1	97.8%
CN(C)c1ccc(/C=N/Nc2nc(N/N=C/c3ccc(N(C)C)cc3)nc(N3CCOCC3)n2)cc1	96.7%
Cc1cc2nc3c4cc(Cl)ccc4n(CC(=S)NCCN(C)C)c3nc2cc1C	-63.4% (active)
Cn1cc(-c2cc(N)n3nc(-c4cn(C)c5ccc(Br)cc45)cc3n2)c2cc(Br)ccc21	26.7%
Clc1ccc2c(NCCCn3ccnc3)c3oc4ccccc4c3nc2c1	40.4%
CC1=C2C(=C[C@@](C)(COS(N)(=O)=O)[C@@H]2O)C(=O)[C@](C)(O)C12CC2	61.4%
COc1ccc2[nH]cc(/C=N/Nc3ccnc4cc(Cl)ccc34)c2c1	-56.1% (active)
CC[C@H](C)[C@H]1NC(=O)[C@@H]([C@H](O)C(C)C)NC(=O)[C@@H](C)N(C)C(=O)[C@H](C)N(C)C(=O)[C@H](CC(C)C)NC(=O)[C@H](CC(C)C)N(C)C(=O)[C@H](C)N(C)C1=O	-19.4% (active)
NS(=O)(=O)c1ccc(Nc2nc(N/N=C/c3ccc(F)cc3)nc(Nc3ccccc3)n2)cc1	60.4%
CC(=O)Oc1ccccc1C(=O)Nc1ccc(C(=O)/C=C/c2cccs2)cc1	103%
